Drawing on PubChem BioAssay (EPA / NIEHS), this text covers outcome and AC50 for 15 compounds.

The target in assay [1] is Nuclear receptor subfamily 4 group A member 2 (Homo sapiens) (UniProt P43354). Nature of the assay: ATG_NURR1_TRANS: Attagene TRANS-FACTORIAL HepG2 Assay for human Nuclear Receptor Related Protein 1 (NURR1) (AID 2282985; active = hit-call score of the fitted dose curve at least 0.9, where 1 is the maximum). The settings on record: HepG2 Attagene TRANS reporter, mRNA readout. The method in brief:
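HepG2 / transient MRTU transfection / 24 h compound exposure / RT-PCR + CE fluorescence of reporter mRNA / gain-of-signal vs DMSO.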

A short description of assay [2]: ATG_NRF2_ARE_CIS: Attagene CIS-FACTORIAL HepG2 Assay for human Nuclear Factor Erythroid 2 Related Factor 2 (NFR2) response to Antioxidant Response Elements (ARE) (AID 2282992).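 As to AC50: reporter mRNA level measured by RT-PCR and capillary electrophoresis fluorescence.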 The settings on record: HepG2 Attagene ARE/NRF2 reporter, transcription factor activity; actives raise or lower the signal. The procedure, abridged: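 Multiplexed reporter mRNA profiling in HepG2 after a 24 h chemical exposure. Curves fitted in both directions relative to DMSO negative control.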

The target in assay [3] is X-box-binding protein 1 (Homo sapiens) (UniProt P17861). Put plainly: ATG_Xbp1_CIS: Attagene CIS-FACTORIAL HepG2 Assay for human X-box Binding Protein 1 (XBP1) (AID 2282972). The note with it: HepG2 XBP1 cis-element reporter, Attagene multiplex; actives raise or lower the signal. The method in brief:
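Fluorescence-labelled cDNA fragments from reporter transcripts, separated by capillary electrophoresis, give the signal. Source: HepG2 cells transfected with promoter-driven reporter units, harvested 24 h post-dose. DMSO served as reference for bidirectional curve fitting.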

Assay [4] can be described thus: ATG_GAL4_TRANS: Attagene TRANS-FACTORIAL HepG2 Assay for GAL4 (Internal Marker) (AID 2282976; active = hit-call score of the fitted dose curve at least 0.9, where 1 is the maximum). The settings on record: HepG2 Attagene TRANS GAL4 internal marker reporter. The procedure, abridged:
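First, HepG2 cells were transfected with reporter units under GAL4-UAS control. Next, they were treated with chemical for 24 h. Finally, RNA was reverse-transcribed, PCR-amplified, FAM-labelled and resolved by capillary electrophoresis, with induction scored against DMSO.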

Assay [5] concerns the target human Thyroid Receptor alpha (THRa1), THRA (gene 7067) (UniProt P10827). Put plainly: ATG_THRa1_TRANS: Attagene TRANS-FACTORIAL HepG2 Assay for human Thyroid Receptor alpha (THRa1) (AID 2283014; active = hit-call score of the fitted dose curve at least 0.9, where 1 is the maximum). The procedure, abridged:
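Reporter transcript induction, read by capillary electrophoresis of 6-FAM-labelled RT-PCR products, reflects activity of a transfected THRa1-Gal4 fusion in HepG2 liver cells. Cells were dosed for 24 h; activity was fitted in the positive direction against DMSO.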

The nature of assay [6]: ATG_XTT_Cytotoxicity: Cytotoxicity Assessment in the Attagene TRANS-FACTORIAL HepG2 Assay (AID 2283584; active = hit-call score of the fitted dose curve at least 0.9, where 1 is the maximum). The method in brief:
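Cells: human HepG2, transiently transfected with MRTU reporter constructs. Exposure 24 h. Readout: XTT, cell number. Baseline/neg ctrl DMSO; loss-of-signal scored.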

In assay [7] the target is Oxysterols receptor LXR-alpha (Homo sapiens) (UniProt Q13133). Nature of the assay: ATG_LXRa_TRANS: Attagene TRANS-FACTORIAL HepG2 Assay for human Liver X Receptor alpha (LXRa) (AID 2282980; active = hit-call score of the fitted dose curve at least 0.9, where 1 is the maximum). The note with it: HepG2 Attagene TRANS reporter, LXRa transactivation. The method in brief: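 Transfect HepG2 with GAL4-UAS multiplex reporter constructs (TRANS format, chimeric receptor-GAL4); treat 24 h; extract RNA, reverse-transcribe, PCR-amplify, FAM-label, HpaI-digest; resolve fragments by capillary electrophoresis. Upward response vs DMSO.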

The nature of assay [8]: BSK_3C_uPAR: BioMAP Diversity Plus: 3C Assay for Urokinase-type plasminogen activator receptor (uPAR) Biomarker Activity (AID 2282998). The settings on record: BioMAP 3C HUVEC, uPAR biomarker ELISA; actives raise or lower the signal. The method in brief:
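Dose primary human umbilical vein endothelial cells, incubate 24 h, measure cell-surface uPAR by ELISA, then fit the signal in both directions against the DMSO negative control.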

Assay [9] is described as follows: BSK_3C_VCAM1: BioMAP Diversity Plus: 3C Assay for Vascular cell adhesion molecule 1 (VCAM1) Biomarker Activity (AID 2282999). The note with it: BioMAP 3C HUVEC, VCAM1 ELISA, cytokine-stimulated; actives raise or lower the signal. The procedure, abridged:
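Human umbilical vein endothelial cells (3C system), biomarker read by ELISA 24 h after dosing; bidirectional fit against DMSO baseline. Cytotoxicity tracked by SRB total-protein staining in parallel cultures at biomarker time.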
(An ELISA detects its analyte on a solid surface through an enzyme-linked reagent.)

Assay [10] can be described thus: BSK_4H_Eotaxin3: BioMAP Diversity Plus: 4H Assay for Eotaxin 3 Biomarker Activity (AID 2283000).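 As to outcome: CCL26 protein level quantified by ELISA in parallel with SRB cytotoxicity check.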 The settings on record: primary human endothelial cells (HUVEC); actives raise or lower the signal. The method in brief: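 Chemicals were added to human umbilical vein endothelium cultures, and Eotaxin-3 was quantified by ELISA at 24 h. Values were derived by bidirectional fitting with DMSO serving as negative control and activity baseline.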

Assay [11] in a line: BSK_3C_Proliferation: Cell Proliferation Assessment in the BioMAP Diversity Plus: 3C Assay (AID 2283006).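 As to AC50: potency may reflect either rise or fall in cell number versus DMSO.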 The settings on record: primary human endothelial cells (HUVEC). The procedure, abridged:
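Proliferation of human vascular endothelial primary cells after 48 h dosing, quantified as SRB-stained protein at 560 nm relative to DMSO.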

Read-out in assay [12]: Interleukin-1 alpha (IL1a), IL1A (gene 3552)
Nature of the assay: BSK_BE3C_IL1a: BioMAP Diversity Plus: BE3C Assay for Interleukin-1 alpha (IL1a) Biomarker Activity (AID 2283016). The note with it: primary human bronchial epithelial cells; actives raise or lower the signal. The procedure, abridged: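 Cultures of primary human bronchial epithelial cells receive test chemical. After 24 h, IL-1a is quantified by ELISA, while parallel wells are fixed in TCA and SRB-stained for total protein. Changes in either direction are fitted relative to DMSO.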

Read-out in assay [13]: Monocyte Chemoattractant Protein-1 (MCP1), CCL2 (gene 6347)
Put plainly: BSK_3C_MCP1: BioMAP Diversity Plus: 3C Assay for Monocyte Chemoattractant Protein-1 (MCP1) Biomarker Activity (AID 2283017). The note with it: primary human endothelial cells (HUVEC); actives raise or lower the signal. The method in brief:
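ELISA read-out of MCP-1 from human umbilical vein endothelial cell cultures harvested 24 h post-dosing. Gain or loss of signal was fitted relative to DMSO.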

Read-out in assay [14]: Monocyte Chemoattractant Protein-1 (MCP1), CCL2 (gene 6347)
Nature of the assay: BSK_4H_MCP1: BioMAP Diversity Plus: 4H Assay for Monocyte Chemoattractant Protein-1 (MCP1) Biomarker Activity (AID 2283018). The note with it: primary human endothelial cells (HUVEC); actives raise or lower the signal. The procedure, abridged: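 Readout: MCP-1 ELISA on compound-treated HUVEC, sampled 24 h post-dosing. Baseline and negative control DMSO; bidirectional fit. Overt toxicity checked alongside by sulforhodamine B protein staining at time of biomarker measurement.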

Read-out in assay [15]: Monokine induced gamma interferon (MIG), CXCL9 (gene 4283)
Put plainly: BSK_3C_MIG: BioMAP Diversity Plus: 3C Assay for Monokine induced gamma interferon (MIG) Biomarker Activity (AID 2283021). The note with it: primary human endothelial cells (HUVEC); actives raise or lower the signal. The procedure, abridged: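 After 24 h of treatment, human umbilical vein endothelial cultures (3C system) had their MIG biomarker level determined by ELISA, with DMSO serving as negative control.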

Assay [16] is described as follows: BSK_3C_SRB: Viability Assessment in the BioMAP Diversity Plus: 3C Assay (AID 2283023).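 Also: fitted both ways against DMSO so a hit may be signal rise or drop.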 The note with it: primary human endothelial cells (HUVEC). The procedure, abridged:
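Absorbance at 560 nm of sulforhodamine B-stained (0.1%) total protein served as a cytotoxicity readout in human umbilical vein endothelial cells, 24 h after chemical treatment. Signal was fitted bidirectionally relative to DMSO.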

Assay [17] in a line: BSK_4H_SRB: Viability Assessment in the BioMAP Diversity Plus: 4H Assay (AID 2283027).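 Also: cells exposed to compound for 24 h before staining.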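 As to AC50: curves fitted both ways versus DMSO so AC50 may be loss or gain.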 The note with it: primary human endothelial cells (HUVEC). The procedure, abridged: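 Human umbilical vein endothelial cells, 24 h after chemical dosing; total protein measured by 0.1% sulforhodamine B staining after 10% TCA fixation, read at 560 nm. Bidirectional fitting against DMSO.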

Assay [18] is described as follows: BSK_BE3C_SRB: Viability Assessment in the BioMAP Diversity Plus: BE3C Assay (AID 2283028).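 As to AC50: fitted both ways so AC50 may mark signal gain or loss versus DMSO.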 The note with it: primary human bronchial epithelial cells. The procedure, abridged: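 Cells (human bronchial epithelial, primary) are treated with chemicals, and after 24 h the parallel cultures are fixed in 10% TCA. These are then stained with 0.1% SRB and read at 560 nm. Gain or loss of signal is fitted relative to DMSO.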

Read-out in assay [19]: Plasminogen activator inhibitor-1 (PAI1), SERPINE1 (gene 5054)
Put plainly: BSK_BE3C_PAI1: BioMAP Diversity Plus: BE3C Assay for Plasminogen activator inhibitor-1 (PAI1) Biomarker Activity (AID 2283037). The note with it: primary human bronchial epithelial cells; actives raise or lower the signal. The method in brief: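 PAI-1 biomarker levels in treated human bronchial epithelial cells are determined by ELISA at 24 h. Both increases and decreases relative to DMSO are fitted.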

Read-out in assay [20]: Tissue plasminogen activator (tPA), PLAT (gene 5327)
Put plainly: BSK_BE3C_tPA: BioMAP Diversity Plus: BE3C Assay for Tissue plasminogen activator (tPA) Biomarker Activity (AID 2283041).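 As to outcome: tPA level quantified by ELISA one day after compound addition.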 The settings on record: primary human bronchial epithelial cells; actives raise or lower the signal. The procedure, abridged:
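Bidirectional curve fitting relative to DMSO defined activity, with tPA detected by ELISA in chemically treated human bronchial epithelial primary cells at 24 hours.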

“And” between values parts separate entries of the source, which are not always exact repeats. Equal entries are not always repeated. Results filed as inconclusive are left out. The source made the active and inactive calls. The calls were made as follows, unless noted: active = hit-call score of the fitted dose curve at least 0.9, where 1 is the maximum; inactive = score below 0.9.

Sequence of Nuclear receptor subfamily 4 group A member 2 (Homo sapiens) (P43354 whole entry, looked up): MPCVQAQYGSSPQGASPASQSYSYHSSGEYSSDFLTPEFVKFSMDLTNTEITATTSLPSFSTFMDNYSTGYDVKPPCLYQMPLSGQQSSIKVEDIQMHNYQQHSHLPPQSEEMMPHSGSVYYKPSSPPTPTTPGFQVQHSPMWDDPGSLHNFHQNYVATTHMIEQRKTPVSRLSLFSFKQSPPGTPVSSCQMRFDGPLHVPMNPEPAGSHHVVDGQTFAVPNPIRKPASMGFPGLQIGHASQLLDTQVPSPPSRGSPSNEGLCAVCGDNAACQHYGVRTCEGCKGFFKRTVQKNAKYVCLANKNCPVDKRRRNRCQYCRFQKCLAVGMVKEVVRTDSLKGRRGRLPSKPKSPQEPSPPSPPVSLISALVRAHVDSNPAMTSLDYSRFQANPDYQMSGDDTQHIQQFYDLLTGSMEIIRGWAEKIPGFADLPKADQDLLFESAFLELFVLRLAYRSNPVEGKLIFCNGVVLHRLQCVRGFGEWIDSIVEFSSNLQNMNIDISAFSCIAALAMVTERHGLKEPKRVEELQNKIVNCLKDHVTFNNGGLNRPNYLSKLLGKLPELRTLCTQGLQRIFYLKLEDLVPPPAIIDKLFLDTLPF
Sequence of X-box-binding protein 1 (Homo sapiens) (P17861 whole entry, looked up, the tested form may be a part): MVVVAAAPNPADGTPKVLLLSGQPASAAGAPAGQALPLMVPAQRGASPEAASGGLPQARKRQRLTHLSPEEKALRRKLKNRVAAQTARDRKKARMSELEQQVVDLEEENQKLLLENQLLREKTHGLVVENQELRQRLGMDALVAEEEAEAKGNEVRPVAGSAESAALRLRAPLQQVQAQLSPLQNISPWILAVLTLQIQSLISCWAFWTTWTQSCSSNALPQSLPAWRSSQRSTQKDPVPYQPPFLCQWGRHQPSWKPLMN
Sequence of Oxysterols receptor LXR-alpha (Homo sapiens) (Q13133 whole entry, looked up, the tested form may be a part): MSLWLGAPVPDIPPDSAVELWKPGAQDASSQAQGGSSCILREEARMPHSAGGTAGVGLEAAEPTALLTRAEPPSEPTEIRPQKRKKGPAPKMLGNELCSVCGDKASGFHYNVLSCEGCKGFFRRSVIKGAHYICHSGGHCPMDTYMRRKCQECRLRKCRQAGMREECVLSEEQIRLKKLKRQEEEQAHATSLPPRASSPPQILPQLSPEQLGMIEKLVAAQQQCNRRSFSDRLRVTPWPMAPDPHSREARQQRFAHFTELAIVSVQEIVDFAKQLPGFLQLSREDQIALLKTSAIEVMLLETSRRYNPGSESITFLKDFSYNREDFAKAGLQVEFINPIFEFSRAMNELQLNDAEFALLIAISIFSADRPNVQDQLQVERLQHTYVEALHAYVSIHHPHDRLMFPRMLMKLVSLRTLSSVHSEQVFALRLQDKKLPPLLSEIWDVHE
Sequence of human Thyroid Receptor alpha (THRa1), THRA (gene 7067) (P10827 whole entry, looked up, the tested form may be a part): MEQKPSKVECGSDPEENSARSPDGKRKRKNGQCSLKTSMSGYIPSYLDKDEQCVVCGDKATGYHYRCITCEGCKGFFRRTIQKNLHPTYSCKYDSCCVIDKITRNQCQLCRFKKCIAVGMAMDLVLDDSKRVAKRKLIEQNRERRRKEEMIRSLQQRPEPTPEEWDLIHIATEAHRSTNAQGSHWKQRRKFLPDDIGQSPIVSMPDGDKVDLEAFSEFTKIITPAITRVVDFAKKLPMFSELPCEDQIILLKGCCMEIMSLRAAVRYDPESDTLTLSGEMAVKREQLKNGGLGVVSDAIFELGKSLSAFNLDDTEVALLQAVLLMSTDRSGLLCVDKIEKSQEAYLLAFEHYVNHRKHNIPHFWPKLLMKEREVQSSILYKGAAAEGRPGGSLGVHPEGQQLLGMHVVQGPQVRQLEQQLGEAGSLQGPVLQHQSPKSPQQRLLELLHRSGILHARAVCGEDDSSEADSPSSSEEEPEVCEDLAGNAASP

As to `O=C(C1CCCCC1)N1CC(=O)N2CCc3ccccc3C2C1` (configuration not stated), the compound was called inactive in assay [1] and in assay [2].

For `COc1c2occc2cc2ccc(=O)oc12`, the compound was called inactive in [3], in assay [4], in assay [5] and in assay [6].

For `CC(=O)OC(C)(C)Cc1ccccc1`, the call in assay [3], in [4], in assay [7], in assay [1] and in [6] was inactive.

For orientation: AC50 means the midpoint of the concentration-response curve, whichever way the signal moves. In the case of `O=[N+]([O-])c1cc(S(=O)(=O)Nc2ccccc2)ccc1Nc1ccccc1`, the AC50 in assay [8] is 26 µM (active) and 17.8 µM (active); in [10], 26.6 µM (active) and 25.5 µM (active); in assay [11] it was 30.6 µM (active) and 30.9 µM (active); in assay [12], 24 µM (active) and 30.5 µM (active); in assay [13], 32.3 µM (active) and 30 µM (active); in assay [14] it was 27.8 µM (active) and 20 µM (active). Also, the AC50 in [16] is 30.3 µM (active) and 30.8 µM (active); in [17], 30.5 µM (active) and 31 µM (active); in assay [18] it was 27.5 µM (active) and 31.7 µM (active); in [19] it was 24.7 µM (active) and 27.1 µM (active); in [20], 34 µM (active) and 29.7 µM (active). Besides, the result in assay [9] and in assay [15] was inactive.

For the compound `CCCCC(CC)COC(=O)C=Cc1ccc(OC)cc1` (configuration not stated), the half-maximal activity concentration (AC50) in assay [8] is 35.3 µM (active) and 26.2 µM (active); in [10], 24.2 µM (active) and 18.9 µM (active); in assay [11], 32.7 µM (active) and 27.1 µM (active); in assay [13], 33 µM (active); in assay [14], 20 µM (active) and 27.4 µM (active); in assay [16], 31.8 µM (active) and 31.4 µM (active). Also, in assay [17], the AC50 was 39 µM (active) and 36.8 µM (active). Further, the result in assay [9], in assay [12], in assay [15], in assay [18], in assay [19] and in [20] was inactive.

Take `OCCc1ccccn1`: the result in assay [3], in assay [7], in assay [1] and in assay [6] was inactive.

Turning to `Oc1ccc(Cl)cc1C1CCCC1`, the half-maximal activity concentration (AC50) in assay [3] is 43.1 µM (active); in [1], 8.65 µM (active); in assay [2] it was 12.9 µM (active). Moreover, the call in assay [7], in [5] and in [6] was inactive.

Consider `COc1ccc(C(=O)c2ccccc2O)c(O)c1`, for which the AC50 in assay [8] is 17.3 µM (active) and 20 µM (active); in [10] it was 10 µM (active) and 14.4 µM (active); in assay [11], 23.6 µM (active); in assay [16], 12.6 µM (active) and 13.7 µM (active); in assay [19], 24.5 µM (active) and 27.2 µM (active). The outcome in assay [9], in assay [12], in [13], in assay [14], in [15] and in assay [17] was inactive. Moreover, the result in [18] and in assay [20] was inactive.

As for `Brc1ccc(Oc2ccc(Br)cc2)cc1`, the compound was called inactive in assay [7], in assay [1] and in [5]. In addition, the AC50 in [2] was 66.4 µM (active).

Regarding `CCC(C)(CCC(C)C)C(=O)O` (configuration not stated), the compound was classed as inactive in assay [3], in assay [2] and in [6].

`CCO[Si](CCCN)(OCC)OCC`: the outcome in [3], in assay [4], in [7] and in [1] was inactive.

As for `CCOC(=O)c1ccccc1`, the compound was classed as inactive in assay [7], in assay [1] and in assay [2].

Regarding `C1CN(CCOCCN2CCOCC2)CCO1`, the outcome in assay [8], in assay [9], in assay [10], in assay [11], in [12] and in assay [13] was inactive. Moreover, the result in assay [14], in [15], in assay [16], in [17], in [18] and in assay [19] was inactive. Also, the outcome in assay [20] was inactive.

With `COc1ccc2ccccc2c1`, the outcome in assay [3], in assay [4], in assay [7] and in assay [5] was inactive.

Turning to `CC/C=C/CCO`, the outcome in assay [4], in assay [7], in assay [1], in assay [2], in assay [5] and in assay [6] was inactive.
